PubChem BioAssay (NCATS)
Inconclusive results are not listed. The source made the active and inactive calls. Calls come from the whole dose curve; as a rule, active = well fitted curve in the direction sought with a large enough effect; inconclusive = small, poorly fitted or top-dose-only effect, or another doubt; inactive = no such curve, though single readings can be large; an effect the other way counts as inactive or inconclusive.

How the values were obtained:
[1] = biological target: Cytochrome P450 3A4 (Homo sapiens) (UniProt P08684); assay: qHTS Assay for Inhibitors and Substrates of Cytochrome P450 3A4 (AID 884); conditions: recombinant CYP3A4, Luciferin-PPXE luminescence; series mostly up to 57.1 µM; note: nearly all actives have a fitted effect of over 50% in size
Outline: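 Luminescent readout of luciferin produced by CYP3A4 (20 nM) dealkylation of Luciferin-PPXE, 25 uM (its KM). NADPH-driven reaction ran 60 min at RT after 10 min compound preincubation; data scaled to 57 uM ketoconazole as 100% inhibition.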

[2] = system: Zika virus NS2B-NS3 protease; assay: Primary screen GU AMC qHTS for Zika virus inhibitors (AID 1347154); conditions: Zika NS2B-NS3 unlinked protease, AMC fluorogenic substrate; series mostly up to 54.1 µM; note: nearly all actives have a fitted effect of over 70% in size
Outline: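 Unlinked Zika NS2B hydrophilic domain/NS3 protease domain noncovalent complex (25 nM final) in 10 mM Tris-HCl pH 8.0, 0.01% Tween 20, with AMC peptide substrate. Fluorescence (ex 340, em 450 nm) change over 15 min, room temperature; percent inhibition fitted to 4-parameter Hill equation.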

[3] = Counterscreen qHTS for small molecule stabilizers of the endoplasmic reticulum resident proteome: GLuc-NoTag assay (AID 1508627); conditions: Gaussia luciferase NoTag secretion counterscreen, luminescence, thapsigargin 100 nM for final 4 h; series mostly up to 76.4 µM
Outline: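 Secreted GLuc lacking the SERCaMP modification is measured in SH-SY5Y cells exposed to compound for 19 h and then to thapsigargin (100 nM, 4 h) to deplete ER calcium; hits retested at 11 concentrations, up to 76.6 uM.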

[4] = Confirmatory qHTS for small molecule stabilizers of the endoplasmic reticulum resident proteome: Secreted ER Calcium Modulated Protein (SERCaMP) assay (AID 1508628); conditions: SERCaMP secreted luciferase ER calcium/proteostasis reporter; series mostly up to 76.3 µM; note: nearly all actives have a fitted effect of over 40% in size
Outline: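 Reporter secretion upon ER calcium depletion (100 nM thapsigargin, 4 h, 37C) is measured as medium luminescence with coelenterazine, after 16 h compound pretreatment of SH-SY5Y-GLuc-SERCaMP cells; primary at three concentrations up to 38.3 uM, follow-up at 11 (up to 76.6 uM).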

Measured: Potency

Sequence of Cytochrome P450 3A4 (Homo sapiens) (P08684 whole entry, looked up): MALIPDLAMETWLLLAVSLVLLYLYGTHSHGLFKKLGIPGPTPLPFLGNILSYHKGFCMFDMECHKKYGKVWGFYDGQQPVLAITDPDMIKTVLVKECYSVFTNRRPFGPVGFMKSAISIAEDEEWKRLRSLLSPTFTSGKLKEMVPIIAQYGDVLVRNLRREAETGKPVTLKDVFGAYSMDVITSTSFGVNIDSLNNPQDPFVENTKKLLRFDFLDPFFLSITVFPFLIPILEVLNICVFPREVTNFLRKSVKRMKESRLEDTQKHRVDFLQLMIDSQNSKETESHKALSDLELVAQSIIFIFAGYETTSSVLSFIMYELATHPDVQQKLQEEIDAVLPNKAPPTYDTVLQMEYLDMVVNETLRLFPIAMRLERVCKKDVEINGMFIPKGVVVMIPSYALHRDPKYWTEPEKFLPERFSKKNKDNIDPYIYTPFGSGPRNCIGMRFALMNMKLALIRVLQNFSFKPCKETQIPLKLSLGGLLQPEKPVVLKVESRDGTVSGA

CCCCCCCCCCCCCCCC(=O)OC(CO)CO
inactive: [1] | [2] | [3] | [4]
